The full ranking holds about 25,000 sequences; the median of “ln(normalized median fluorescence intensity)” is about 6.7, and the highest 2% start at about 10. For the sample, the highest values were picked, then their nearest neighbours and some sequences at random.

In the assay the test system is PfHDP1 homeodomain (GST-tagged). Put plainly: gcPBM binding intensity (ln(normalized median fluorescence intensity)); higher = stronger DNA binding. The method in brief: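 GST-fused DNA-binding domains of P. falciparum, expressed in E. coli, were applied at about 25 μg on average for 1 h to an Agilent 4 × 180k array of primer-extended double-stranded 36-bp intergenic genomic probes and negative controls. Binding intensity is the highest Masliner-normalised natural-log median intensity across replicate spots of either probe orientation, measured with Alexa488 anti-GST antibody and a 488 nm scan.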
For the sequence “GATATCCTTATATTTGCACACACACCCAATAAAATG [CACACA_site1028]”, the “gcPBM binding intensity (ln)” value is 9.87.
Consider “AAATATATCATACAAAGTACTTGGAATTAATATATA [XGTACX_site8907]”, for which the “gcPBM binding intensity (ln)” value was determined as 6.3.
Next, “TTAATATGAAATAAATGTACATAATACATAATAAAA [XGTACX_site6194]”: 6.44; “TGTGTTCATATATGCACACGCATATATATTATTGTT [CACACA_site3822]”: 9.67.
To “AATTATTTACCCTATACACACAAAACAGACTAAAAA [CACACA_site6688]” belongs 6.76; to “TATTCAACATAATATGCACACAAAAATTATGGAACG [CACACA_site8660]”, 9.99; to ATAATAAAATGGAGAGTGCATACATGTTTATTTTAT, 7.7.
With “ATATTTAATGTTAATTGTACATATTATATATATATA [XGTACX_site6095]”, the “gcPBM binding intensity (ln)” value worked out at 8.49.
Regarding “TGAACATATTAAAATTGTACATATGCACAATATGTA [XGTACX_site6801]”, the “gcPBM binding intensity (ln)” value is 9.28.
To “ATAATATTTTCTTCTTATTGAATGCTTTAAATTTAC [CACACA_negctrl_site1273]” belongs 6.46; to “CACAAAATAAATTAAACACACAACATCATATATGTA [CACACA_site846]”, 6.57; to “TTTTTATTACATAATTAAAAAAAATAATAAAATAAA [XGTACX_negctrl_site249]”, 6.03.
For “TGAAATAAATAATGCACACTCTACAGATATACGTAT [CACACA_site5270]”, the “gcPBM binding intensity (ln)” value was determined as 10.1.
Next, “AATTATGCACAAATCACACATATAAAATAAAAAGTG [CACACA_site4474]”: 11.1.
Next, “AAGTGCATATTATTCACACATAATAATTGTATACCT [CACACA_site5965]”: 10.5; “TATATATATATATATTTTTTTTTTTTATGCACATGG [CACACA_negctrl_site1573]”: 10.1.
With “ACCACATTTTTTTTTGCATGTTGTTTAAAAAAAGGC [TGCATGCA_site137]”, the “gcPBM binding intensity (ln)” value is 6.74.
To “TCCTTATATTTGCACACACACACAAGAAAATGAAAA [CACACA_site6613]” belongs 11; to “TATATCCACATTTTTAGTACTTAAAAATAAATAAAC [XGTACX_site3826]”, 6.62; to “GGAACTTATTTTTATACACACATATGTGCATATTAT [CACACA_site629]”, 10.8.
Next, “AAAAATAAAAGGTGTGCACACAAAAATATATATATA [CACACA_site8507]”: 10.7; “ATTATGCACCAACACACACACACACTCCTAAAAAAT [CACACA_site8822]”: 11.7.
Regarding “AAAGAAATGAAATATACACACATACATAAATACATA [CACACA_site6081]”, the “gcPBM binding intensity (ln)” value worked out at 6.68.
“ATATATATAAATATATGTACATAAATATATTTGTAA [XGTACX_site6715]”: the “gcPBM binding intensity (ln)” value is 6.71.
Turning to “ATTTTTTTTTGTGTATATAAATAAATAAATATATAT [GTGCAC_negctrl_site603]”, the “gcPBM binding intensity (ln)” value stood at 6.47.
For “CATTTTGTTTTAAAGTGTACATTATGTAATATAAAA [XGTACX_site647]”, the “gcPBM binding intensity (ln)” value was 6.54.
To “TGTATGTATTAATGCGCACACAAAAAATAACAATAT [CACACA_site1848]” belongs 7.88; to “GAATGCCTTGAAAATAGTACAATTAAGAAAAAATAC [XGTACX_site8002]”, 6.53.
Next, “TATTTATTGTGACACTTTTATTATTTTATGATAAAA [CACACA_negctrl_site37]”: 6.6; “TATATGTATAGAAAATGTACATATAAATATATATAT [XGTACX_site3420]”: 7.94.
Regarding “CTCTTGTCATTTTGCACACACACATGTATAGGTTAT [CACACA_site3057]”, the “gcPBM binding intensity (ln)” value was determined as 11.1.
To “TTAATTTATTTATGCACACATATATAATTACCCATA [CACACA_site682]” belongs 10.7; to “ACATAATTATTATGCACACATATTTTTATGTATTTA [CACACA_site698]”, 10.2.
As for “AAAAAAAAATATATATATATATATATATTTATGTAT [GTGCAC_negctrl_site483]”, the “gcPBM binding intensity (ln)” value stood at 6.92.
Next, “TTCATGCTTATATGTGCACACACAAAAGAAAAGAAA [CACACA_site1656]”: 10.8.
Next, “TTTTGTACATCTTTTGCACACGTAATGTTATTATAA [CACACA_site1259]”: 10.6; “TATATATTAAACTTTGCACACATAATTTAACTACAA [CACACA_site3440]”: 10.7.
“TTAAATTACTAATGTGCACACATACTAACGTTTAAA [CACACA_site3573]”: the “gcPBM binding intensity (ln)” value is 11.
To “TATTTATGCACGCGTGCACACACATATGAAAAAAGG [CACACA_site9090]” belongs 10.9; to “TTTTTTTCAATATTTGCACACGATTAAAATATTTAA [CACACA_site5266]”, 10.6; to “TTTTTTTAATAGTGTGCACACAATATACAGAAAAAA [CACACA_site8399]”, 11.
Take “CCCATGCATTTTTGCACACACATATATATATAAATA [CACACA_site1430]”: the “gcPBM binding intensity (ln)” value is 10.8.
To “GGCGTATGTGTATATACACACCCACGTATATATATA [CACACA_site9046]” belongs 8.02; to “GCTTGTACATTTTTAAAAAATGACTTCGAAAGGAAT [CACACA_negctrl_site453]”, 7.01; to “ATACCATATAATTATGTGAGAAAATATAATATTCAT [CACACA_negctrl_site310]”, 6.55.
In the case of TATATATAAATATATGTGCACTTTTTATATTTATAT, the “gcPBM binding intensity (ln)” value amounted to 9.06.
To “TAATATATTATAAACACATGCACATTAATAATAACT [TGCATGCA_site708]” belongs 8.38.
To “TTATATGCATAAAAAGGTACACATATATAAATAAAT [XGTACX_site6894]” belongs 6.68.
As for “ATCAAACAAAAAATAAAAAAATGCGACATGTGTACA [TGCATGCA_negctrl_site164]”, the “gcPBM binding intensity (ln)” value came to 7.34.
To “TATATCTTAATATTTACACACATGCGCACCCATAAA [CACACA_site5349]” belongs 7.52; to “TAGTATAATATGAACACACACACACGCACAAAAAAA [CACACA_site7035]”, 7.3; to “TATTATTTACCTTGCTAGTTCGTTCCAAATTTTATG [XGTACX_negctrl_site197]”, 7.19.
As to “TGCACAAAATTATGCACACACCTAAAATTAATTTTT [CACACA_site5596]”, the “gcPBM binding intensity (ln)” value was found to be 10.8.
Take “TGTGCTCAAAATTATGCACACACCTAAAATTAATTT [CACACA_site8950]”: the “gcPBM binding intensity (ln)” value was 10.7.
To “TATAAATTATAAATTGCACACATATTTTTATATTTA [CACACA_site8974]” belongs 10.1; to “ATTTCTCTATCGTAATGTACAAAAAAAAGGGAAAAG [XGTACX_site1335]”, 6.48; to “TGTAGACTACATAGTAGTACATAATATATACATATA [XGTACX_site367]”, 6.21.
For the sequence “CTAATCGTGCACAACTGTACATTTGTCAAGGGCAAT [XGTACX_site8662]”, the “gcPBM binding intensity (ln)” value came out at 10.8.
To “TCATAAACATTATGCACACAAAAATAAAAAAAAATA [CACACA_site1115]” belongs 10.2; to “TACCCATGCATTTTTGCACACACATATATATATAAA [CACACA_site1429]”, 10.7.
“ATATATTATATAATATGTACATAATAAAATTTAAAT [XGTACX_site1900]”: the “gcPBM binding intensity (ln)” value was determined as 6.79.
As for “CACTTTAATTTATGCACACATATGGAACAACAGCCA [CACACA_site994]”, the “gcPBM binding intensity (ln)” value stood at 10.6.

These data come from the supplement of paper PMC11417369.
